Our source for the growth values is PubChem BioAssay (NCI).

About 83,000 compounds went through this panel and 20% of them were active in at least one assay; those are over-represented in the sample as a whole.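 Growth was measured after 48 h exposure to one concentration of compound in 96-well plates. Values under 10 count as active.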 Unmarked numbers belong to inactive results. Active and inactive are the calls of the source.

The subject of the first test is K-562 leukemia. As to the kind of experiment: NCI-60 one-dose screen, 48 h (100 = growth as untreated, 0 = no growth, -100 = all killed). Conditions: 10 µM.
On to `COc1ccc(C2c3sc4ccc(C)cc4c3Oc3nc(N)nc(N)c32)cc1` (centres undefined), for which the growth is 50.9%.

As to `Cc1cc(N=C2NC(=O)S/C2=C\c2ccc(F)cc2)n[nH]1`, the growth was 15.4%.

As to `Cn1cc(-c2nnc(N)nc2-c2c[nH]c3ccccc23)c2cc(Br)cnc21`, the growth is 15.1%.

As to `O=C(CC(=O)Nc1ccc(Oc2ncnc3scc(Nc4n[nH]c(=S)s4)c23)cc1)Nc1ccc(Cl)cc1`, the growth is 71.3%.

Take `O=C1NC2C=CC=CC2/C1=C1/SC(=S)N(C2CC(=O)N(c3ccc(Br)cc3)C2=O)C1=O` (centres undefined): the growth is 55.1%.

Consider `CC1(C)CC(=O)C2=C(C1)N(Cc1ccc(C(=O)O)cc1)C1=C(C(=O)CC(C)(C)C1)C2c1ccc(Cl)cc1`, for which the growth is 103%.

In the case of `Cc1ccc2c(c1)C(=O)/C(=C/c1ccc([N+](=O)[O-])cc1)S2`, the growth was 69.9%.

`O=C(Nc1ccc(OCc2ccc(Cl)cc2)cc1)Nc1ccc(Cl)c(C(F)(F)F)c1`: the growth is 7.62% (active).

`Cn1cc(-c2nc(N)nnc2-c2c[nH]c3ccccc23)c2cc(Br)cnc21`: the growth is 9.47% (active).

With `O=C(CSc1nc2ccccc2c(=O)n1-c1ccc(Cl)cc1)Nc1ccc(-c2nc3ccccc3[nH]2)cc1`, the growth is 2.71% (active).

Consider `Cc1ccc2c(c1)C(=O)/C(=C/c1c[nH]c3ccccc13)S2`, for which the growth was 19%.

Turning to `COc1cccc(O)c1/C=C1\SCc2cc3c(OC)cccc3[o+]c21`, the growth is 106%.

Consider `COc1cc(C2CC(c3ccc(Oc4ccc(Cl)cc4)cc3)=NN2c2nc(-c3ccc(Cl)cc3)c(C#N)c(N3CCOCC3)n2)cc(OC)c1OC` (centres undefined), for which the growth is 97.5%.

With `O=C(Nc1ccc(OCC(=O)c2ccc(Cl)cc2)cc1)Nc1ccc(Cl)c(C(F)(F)F)c1`, the growth is 65.3%.

In the case of `Cc1ccc2sc3c(c2c1)Oc1nc[nH]c(=O)c1C3c1cccc(F)c1` (centres undefined), the growth was 81.7%.

Consider `Cc1cc(N=C2NC(=O)/C(=C/c3cc(C(C)(C)C)c(O)c(C(C)(C)C)c3)S2)n[nH]1`, for which the growth was 18.3%.

On to `COc1ccc(C2c3sc4ccc(C)cc4c3Oc3nc[nH]c(=O)c32)cc1` (centres undefined), for which the growth is 36.2%.

As for `COc1cccc(C(=O)CSc2nc(-c3ccc(OCc4ccccc4)c(OC)c3)c(C#N)c(=O)[nH]2)c1`, the growth is 90.6%.

On to `Cc1ccc(COc2ccc(NC(=O)Nc3ccc(Cl)c(C(F)(F)F)c3)cc2)cc1`, for which the growth was 66.7%.

Regarding `O=C(O)CCN1C(=O)/C(=C/C=C/c2ccc([N+](=O)[O-])o2)SC1=S`, the growth is 11.1%.

With `CC(C)(C)c1cc(/C=C2\S/C(=N/c3ncn[nH]3)NC2=O)cc(C(C)(C)C)c1O`, the growth was 16.7%.

In the case of `Cn1cc(/C=C(/SS/C(=C/c2cn(C)c3cccc(C(=O)O)c23)C(=O)O)C(=O)O)c2c(C(=O)O)cccc21`, the growth is 87.4%.

Regarding `COc1ccc(C(=O)COc2ccc(NC(=O)Nc3ccccc3)cc2)cc1`, the growth is 94.6%.

As to `CCn1c(SCC(=O)Nc2ccc(-c3nc4ccccc4[nH]3)cc2)nc2ccccc2c1=O`, the growth was -11.3% (active).

As to `O=C(Nc1ccc(OCc2ccc(F)cc2)cc1)Nc1ccc(Cl)c(C(F)(F)F)c1`, the growth is 9.32% (active).

Regarding `O=C(CC(=O)Nc1ccc(Oc2ncnc3scc(Nc4n[nH]c(=S)s4)c23)cc1)Nc1ccc(Br)cc1`, the growth was 76.4%.

As to `COc1ccc(C(=O)COc2ccc(NC(=O)Nc3ccc(Cl)c(C(F)(F)F)c3)cc2)cc1`, the growth was 37.5%.

In the case of `O=C(Nc1ccc(Oc2ncnc3scc(Nc4n[nH]c(=S)s4)c23)cc1)C1(C(=O)Nc2cccc(C(F)(F)F)c2)CC1`, the growth was 102%.

For `O=C1NC(=S)S/C1=C\c1cn(-c2ccccc2)nc1-c1ccc([N+](=O)[O-])cc1`, the growth was 16.5%.

In the case of `O=C(CSc1nc2ccccc2c(=O)n1-c1ccc(Cl)cc1)Nc1ccc(-c2nc3ccc([N+](=O)[O-])cc3[nH]2)cc1`, the growth is 28.9%.

The subject of the next test is MALME-3M melanoma. The test is described as above. Particulars: 10 µM.
On to `COc1ccc(C2c3sc4ccc(C)cc4c3Oc3nc(N)nc(N)c32)cc1` (centres undefined), for which the growth is 85.3%.

In the case of `Cc1cc(N=C2NC(=O)S/C2=C\c2ccc(F)cc2)n[nH]1`, the growth was -7% (active).

As for `Cn1cc(-c2nnc(N)nc2-c2c[nH]c3ccccc23)c2cc(Br)cnc21`, the growth is 45.9%.

Turning to `O=C(CC(=O)Nc1ccc(Oc2ncnc3scc(Nc4n[nH]c(=S)s4)c23)cc1)Nc1ccc(Cl)cc1`, the growth is 109%.

Consider `O=C1NC2C=CC=CC2/C1=C1/SC(=S)N(C2CC(=O)N(c3ccc(Br)cc3)C2=O)C1=O` (centres undefined), for which the growth is 97.6%.

Regarding `CC1(C)CC(=O)C2=C(C1)N(Cc1ccc(C(=O)O)cc1)C1=C(C(=O)CC(C)(C)C1)C2c1ccc(Cl)cc1`, the growth was 105%.

On to `Cc1ccc2c(c1)C(=O)/C(=C/c1ccc([N+](=O)[O-])cc1)S2`, for which the growth is 97.8%.

On to `O=C(Nc1ccc(OCc2ccc(Cl)cc2)cc1)Nc1ccc(Cl)c(C(F)(F)F)c1`, for which the growth was -16.6% (active).

On to `Cn1cc(-c2nc(N)nnc2-c2c[nH]c3ccccc23)c2cc(Br)cnc21`, for which the growth is 36.7%.

Consider `O=C(CSc1nc2ccccc2c(=O)n1-c1ccc(Cl)cc1)Nc1ccc(-c2nc3ccccc3[nH]2)cc1`, for which the growth was -78.1% (active).

Turning to `Cc1ccc2c(c1)C(=O)/C(=C/c1c[nH]c3ccccc13)S2`, the growth was 91.9%.

Consider `COc1cccc(O)c1/C=C1\SCc2cc3c(OC)cccc3[o+]c21`, for which the growth was 107%.

In the case of `COc1cc(C2CC(c3ccc(Oc4ccc(Cl)cc4)cc3)=NN2c2nc(-c3ccc(Cl)cc3)c(C#N)c(N3CCOCC3)n2)cc(OC)c1OC` (centres undefined), the growth was 106%.

Regarding `O=C(Nc1ccc(OCC(=O)c2ccc(Cl)cc2)cc1)Nc1ccc(Cl)c(C(F)(F)F)c1`, the growth is 27.4%.

Take `Cc1ccc2sc3c(c2c1)Oc1nc[nH]c(=O)c1C3c1cccc(F)c1` (centres undefined): the growth is 98.7%.

`Cc1cc(N=C2NC(=O)/C(=C/c3cc(C(C)(C)C)c(O)c(C(C)(C)C)c3)S2)n[nH]1`: the growth is 19.2%.

Take `COc1ccc(C2c3sc4ccc(C)cc4c3Oc3nc[nH]c(=O)c32)cc1` (centres undefined): the growth is 84.8%.

Turning to `COc1cccc(C(=O)CSc2nc(-c3ccc(OCc4ccccc4)c(OC)c3)c(C#N)c(=O)[nH]2)c1`, the growth was 98.3%.

In the case of `Cc1ccc(COc2ccc(NC(=O)Nc3ccc(Cl)c(C(F)(F)F)c3)cc2)cc1`, the growth is 75.5%.

With `CC(C)(C)c1cc(/C=C2\S/C(=N/c3ncn[nH]3)NC2=O)cc(C(C)(C)C)c1O`, the growth was 36.8%.

Turning to `Cn1cc(/C=C(/SS/C(=C/c2cn(C)c3cccc(C(=O)O)c23)C(=O)O)C(=O)O)c2c(C(=O)O)cccc21`, the growth is 97.9%.

In the case of `COc1ccc(C(=O)COc2ccc(NC(=O)Nc3ccccc3)cc2)cc1`, the growth is 85.3%.

`CCn1c(SCC(=O)Nc2ccc(-c3nc4ccccc4[nH]3)cc2)nc2ccccc2c1=O`: the growth was -83.6% (active).

For the molecule `O=C(Nc1ccc(OCc2ccc(F)cc2)cc1)Nc1ccc(Cl)c(C(F)(F)F)c1`, the growth was -10.2% (active).

Take `O=C(CC(=O)Nc1ccc(Oc2ncnc3scc(Nc4n[nH]c(=S)s4)c23)cc1)Nc1ccc(Br)cc1`: the growth was 105%.

Take `COc1ccc(C(=O)COc2ccc(NC(=O)Nc3ccc(Cl)c(C(F)(F)F)c3)cc2)cc1`: the growth is 31.3%.

On to `O=C(Nc1ccc(Oc2ncnc3scc(Nc4n[nH]c(=S)s4)c23)cc1)C1(C(=O)Nc2cccc(C(F)(F)F)c2)CC1`, for which the growth is 95.8%.

As for `O=C1NC(=S)S/C1=C\c1cn(-c2ccccc2)nc1-c1ccc([N+](=O)[O-])cc1`, the growth is -5.53% (active).

With `O=C(CSc1nc2ccccc2c(=O)n1-c1ccc(Cl)cc1)Nc1ccc(-c2nc3ccc([N+](=O)[O-])cc3[nH]2)cc1`, the growth is 21.7%.
